Measurements taken from PubChem BioAssay (NCATS).
Results filed as inconclusive are left out. Calls of active or inactive are those of the source. Unless noted, calls come from the whole dose curve; as a rule, active = well fitted curve in the direction sought with a large enough effect; inconclusive = small, poorly fitted or top-dose-only effect, or another doubt; inactive = no such curve, though single readings can be large; an effect the other way counts as inactive or inconclusive.

Legend:
[1] = Natriuretic polypeptide receptor (hNpr1) antagonism - Pilot counterscreen GloSensor control cell line (AID 1347045; calls by dose curve; note: series mostly up to about 38 µM)
Outline: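 Control counterscreen: luciferase cGMP-biosensor HEK293 cells (no Npr1) received compound for 30 min at room temperature after GloSensor substrate loading. Luminescence was measured before and 20 min after soluble guanylyl cyclase activation by 50 uM nitroprusside.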

[2] = molecular target: Atrial natriuretic peptide receptor 1 (Homo sapiens) (UniProt P16066); assay: Natriuretic polypeptide receptor (hNpr1) antagonism - Pilot screen (AID 1347049; calls by dose curve;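 note: HEK293 cells with hNpr1 and GloSensor cGMP luciferase stimulated by 0.1 nM hNppA; agonist-evoked cGMP luminescence read 20 min after hNppA addition; series mostly up to about 58 µM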)
Sequence of Atrial natriuretic peptide receptor 1 (Homo sapiens) (P16066 whole entry, looked up): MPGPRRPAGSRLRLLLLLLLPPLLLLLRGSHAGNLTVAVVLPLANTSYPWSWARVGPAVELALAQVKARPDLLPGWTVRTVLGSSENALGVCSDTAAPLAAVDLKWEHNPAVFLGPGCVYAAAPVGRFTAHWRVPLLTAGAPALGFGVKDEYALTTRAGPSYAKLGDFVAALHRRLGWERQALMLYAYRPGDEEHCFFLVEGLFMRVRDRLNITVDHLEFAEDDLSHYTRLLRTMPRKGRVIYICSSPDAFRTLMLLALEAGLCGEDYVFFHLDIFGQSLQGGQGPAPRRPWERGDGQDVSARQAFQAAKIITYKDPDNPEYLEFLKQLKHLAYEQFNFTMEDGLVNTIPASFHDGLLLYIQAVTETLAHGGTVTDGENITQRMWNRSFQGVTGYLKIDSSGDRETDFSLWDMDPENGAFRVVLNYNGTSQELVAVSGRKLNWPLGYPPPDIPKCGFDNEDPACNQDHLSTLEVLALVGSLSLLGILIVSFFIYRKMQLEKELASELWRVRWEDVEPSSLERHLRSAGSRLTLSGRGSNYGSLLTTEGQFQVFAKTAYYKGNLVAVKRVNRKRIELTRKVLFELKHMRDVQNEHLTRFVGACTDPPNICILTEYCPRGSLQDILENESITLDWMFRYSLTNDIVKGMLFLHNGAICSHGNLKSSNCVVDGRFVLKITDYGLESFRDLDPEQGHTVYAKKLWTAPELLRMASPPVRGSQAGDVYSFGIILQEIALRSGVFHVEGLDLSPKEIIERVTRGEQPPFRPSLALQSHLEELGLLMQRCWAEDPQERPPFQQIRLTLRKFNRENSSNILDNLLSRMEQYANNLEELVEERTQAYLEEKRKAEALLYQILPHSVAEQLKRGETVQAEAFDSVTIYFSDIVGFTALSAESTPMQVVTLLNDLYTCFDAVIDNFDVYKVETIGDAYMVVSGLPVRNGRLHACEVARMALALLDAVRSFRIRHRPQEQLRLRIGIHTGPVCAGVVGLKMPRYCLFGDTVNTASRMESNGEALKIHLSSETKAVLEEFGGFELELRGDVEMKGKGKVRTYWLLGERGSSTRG
Outline: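 Cells expressing receptor plus cGMP biosensor are seeded and incubated overnight at 37C, then loaded with GloSensor reagent (2% final) at room temperature for 2 h. Library compounds go on for 30 min. A pre-read precedes agonist (hNppA, 0.1 nM final) and a 20-min readout.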

[3] = molecular target: Atrial natriuretic peptide receptor 2 (Homo sapiens) (UniProt P20594); assay: Natriuretic polypeptide receptor (hNpr2) antagonism - Pilot subtype selectivity assay (AID 1347050; calls by dose curve)
Sequence of Atrial natriuretic peptide receptor 2 (Homo sapiens) (P20594 whole entry, looked up): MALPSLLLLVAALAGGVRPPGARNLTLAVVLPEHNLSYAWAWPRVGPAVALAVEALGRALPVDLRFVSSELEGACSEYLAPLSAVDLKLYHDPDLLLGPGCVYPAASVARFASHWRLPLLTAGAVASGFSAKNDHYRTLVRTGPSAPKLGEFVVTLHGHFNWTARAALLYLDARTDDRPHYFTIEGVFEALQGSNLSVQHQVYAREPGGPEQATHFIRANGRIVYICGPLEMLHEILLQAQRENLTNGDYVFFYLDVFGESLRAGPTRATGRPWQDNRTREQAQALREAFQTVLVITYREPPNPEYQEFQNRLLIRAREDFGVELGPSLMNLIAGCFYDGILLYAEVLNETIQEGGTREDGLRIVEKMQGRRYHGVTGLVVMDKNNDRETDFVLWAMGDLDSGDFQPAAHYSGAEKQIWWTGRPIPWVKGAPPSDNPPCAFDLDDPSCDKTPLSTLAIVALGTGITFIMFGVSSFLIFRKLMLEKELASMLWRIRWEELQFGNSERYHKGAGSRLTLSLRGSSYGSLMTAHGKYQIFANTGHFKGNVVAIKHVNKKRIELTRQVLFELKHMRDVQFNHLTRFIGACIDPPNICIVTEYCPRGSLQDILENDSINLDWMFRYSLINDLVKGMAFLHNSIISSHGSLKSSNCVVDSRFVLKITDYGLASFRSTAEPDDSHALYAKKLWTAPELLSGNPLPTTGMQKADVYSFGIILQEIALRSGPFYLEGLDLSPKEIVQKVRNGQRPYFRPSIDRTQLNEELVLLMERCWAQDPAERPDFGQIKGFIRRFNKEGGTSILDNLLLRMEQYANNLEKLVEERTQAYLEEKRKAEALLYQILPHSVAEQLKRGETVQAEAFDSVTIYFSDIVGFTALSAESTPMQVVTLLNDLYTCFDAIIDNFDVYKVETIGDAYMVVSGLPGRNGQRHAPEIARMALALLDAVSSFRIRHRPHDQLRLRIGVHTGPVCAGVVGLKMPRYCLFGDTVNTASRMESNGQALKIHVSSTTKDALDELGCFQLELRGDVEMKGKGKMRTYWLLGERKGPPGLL
Outline: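 Read-out: GloSensor luminescence (CCD imager), baseline vs post-stimulation. HEK293 cells expressing hNpr2; compounds pre-incubated 30-50 min at ambient temperature; hNppC 1 nM final, 20 min.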

[4] = NS1 protein of Zika virus - qHTS assay to identify small molecule inhibitors in human HEK 293 cells (AID 1347053); note: series mostly up to about 46 µM; nearly all actives have a fitted effect of over 55% in size
Outline: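 Readout was TR-FRET using paired anti-NS1 antibodies after 24 h infection of HEK 293 cells with ZIKV MR766 (MOI = 0.5). Compound preceded virus by 1 h; reduced signal reflects lower NS1 expression.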

[5] = molecular target: T1, Tyrosine-protein phosphatase non-receptor type substrate 1 (Homo sapiens) + Leukocyte surface antigen CD47 (Homo sapiens) (UniProt P78324+Q08722); assay: CD47-SIRPalpha protein protein interaction - LANCE assay qHTS validation (AID 1347057; active = well fitted curve in the direction sought with a large enough effect in the signal ratio, with a control signal flat, not every such curve was filed as active; the % refers to the signal ratio; note: series mostly up to about 38 µM)
T1 sequence (P78324 whole entry, looked up, the tested form may be a part): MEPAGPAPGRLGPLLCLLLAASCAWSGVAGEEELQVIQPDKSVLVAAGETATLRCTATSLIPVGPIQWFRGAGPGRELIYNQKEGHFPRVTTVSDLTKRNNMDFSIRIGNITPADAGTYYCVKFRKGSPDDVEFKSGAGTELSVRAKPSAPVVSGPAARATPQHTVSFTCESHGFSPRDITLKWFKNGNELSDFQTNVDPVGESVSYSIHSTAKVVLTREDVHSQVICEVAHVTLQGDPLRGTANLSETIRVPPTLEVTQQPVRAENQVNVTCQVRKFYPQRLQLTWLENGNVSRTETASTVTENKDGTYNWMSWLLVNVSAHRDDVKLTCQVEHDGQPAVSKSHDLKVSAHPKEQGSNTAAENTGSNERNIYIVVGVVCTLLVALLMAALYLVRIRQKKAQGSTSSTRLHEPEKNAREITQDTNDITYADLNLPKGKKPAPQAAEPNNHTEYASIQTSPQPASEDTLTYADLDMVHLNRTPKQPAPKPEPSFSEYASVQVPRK
T1 sequence (Q08722 whole entry, looked up, the tested form may be a part): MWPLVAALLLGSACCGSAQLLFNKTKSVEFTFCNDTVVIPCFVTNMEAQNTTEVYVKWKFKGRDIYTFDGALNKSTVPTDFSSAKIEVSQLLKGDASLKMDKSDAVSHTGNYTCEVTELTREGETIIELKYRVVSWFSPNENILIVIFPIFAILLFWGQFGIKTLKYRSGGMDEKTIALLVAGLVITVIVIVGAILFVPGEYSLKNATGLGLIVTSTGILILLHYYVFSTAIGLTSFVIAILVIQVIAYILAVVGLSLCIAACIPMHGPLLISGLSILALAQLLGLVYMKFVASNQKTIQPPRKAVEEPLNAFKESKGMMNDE
Outline: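 Inhibition of soluble CD47/SIRPalpha ectodomain association by titrated compounds, measured as 665/615 nm time-resolved FRET ratio after sequential 30 min room-temperature incubations.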

[6] = molecular target: T1, Tyrosine-protein phosphatase non-receptor type substrate 1 (Homo sapiens) + Leukocyte surface antigen CD47 (Homo sapiens); assay: CD47-SIRPalpha protein protein interaction - HTRF assay qHTS validation (AID 1347058; active = well fitted curve in the direction sought with a large enough effect in the signal ratio, not every such curve was filed as active; the % refers to the signal ratio; note: series mostly up to about 38 µM)
Outline: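 Soluble extracellular domains (6His-CD47, Avi-tag-biotinylated SIRPalpha) in PBS pH 7.4 with 0.05% IGEPAL CA-630. Compounds were preincubated 30 min at RT with CD47 and anti-His-Eu, then SIRPalpha and SAV-XL665 were added. TR-FRET 665/615 ratio.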

[7] = molecular target: T1, Tyrosine-protein phosphatase non-receptor type substrate 1 (Homo sapiens) + Leukocyte surface antigen CD47 (Homo sapiens); assay: CD47-SIRPalpha protein protein interaction - Alpha assay qHTS validation (AID 1347059);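 note: bead proximity luminescence from CD47 binding SIRPalpha after compound preincubation with SIRPalpha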
Outline: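 In PBS (pH 7.4) with 0.05% IGEPAL CA-630, compound is preincubated with biotin-Avi-SIRPalpha ectodomain before His-CD47 ectodomain and affinity beads are added. Light-protected room-temperature incubations; AlphaScreen readout.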

[8] = molecular target: Parathyroid hormone/parathyroid hormone-related peptide receptor (Homo sapiens) (UniProt Q03431); assay: qHTS for PTHR1 Agonists: Optimization Screen against the NCGC LOPAC library (AID 1347079);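 note: GloSensor cAMP luminescence in HEK-293 GP2 cells expressing human PTHR1 with IBMX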
Sequence of Parathyroid hormone/parathyroid hormone-related peptide receptor (Homo sapiens) (Q03431 whole entry, looked up): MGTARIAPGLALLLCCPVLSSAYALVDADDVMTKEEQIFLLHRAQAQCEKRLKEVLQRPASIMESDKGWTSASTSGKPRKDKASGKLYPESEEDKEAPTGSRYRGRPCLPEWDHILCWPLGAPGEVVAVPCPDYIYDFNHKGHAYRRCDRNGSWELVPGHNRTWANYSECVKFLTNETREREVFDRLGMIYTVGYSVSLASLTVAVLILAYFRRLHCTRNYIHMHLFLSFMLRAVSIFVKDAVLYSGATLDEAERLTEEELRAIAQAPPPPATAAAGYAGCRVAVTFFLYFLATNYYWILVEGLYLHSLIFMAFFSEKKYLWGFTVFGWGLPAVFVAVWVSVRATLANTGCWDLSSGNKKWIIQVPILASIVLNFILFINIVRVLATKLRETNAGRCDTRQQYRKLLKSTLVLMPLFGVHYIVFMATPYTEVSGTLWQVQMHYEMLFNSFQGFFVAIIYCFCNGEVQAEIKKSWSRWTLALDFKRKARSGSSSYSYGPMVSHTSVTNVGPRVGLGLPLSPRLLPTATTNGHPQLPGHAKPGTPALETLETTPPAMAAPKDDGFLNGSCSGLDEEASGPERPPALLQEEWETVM
Outline: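 HEK-293 GP2 cells, PTHR1 + GloSensor cAMP; 3000 cells/well, o/n. Luciferin + IBMX 0.5mM each (stock), 1 hr 37C. Cpd titration, 1 hr 37C. Lum after 15 min RT. Ctrl M-PTH(1-15) top 10uM.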

[9] = P-glycoprotein substrates identified in KB-8-5-11 adenocarcinoma cell line, qHTS therapeutic library screen (AID 1346987); note: nearly all actives have a fitted effect of over 65% in size; note: potency is the fitted concentration of half-maximal effect
Outline: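 Compounds are pinned in dose-response onto KB-8-5-11 cells (500 cells/well, colchicine-free medium) and left 72 h at 37 degree C. CellTiter-Glo luminescence then yields AC50 values.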

[10] = qHTS of pediatric cancer cell lines to identify multiple opportunities for drug repurposing: Primary screen for A673 cells (AID 1347092); note: nearly all actives have a fitted effect of over 45% in size; note: potency is the fitted concentration of half-maximal effect
Outline: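 Cells are plated, rested 5 h, dosed by pintool, incubated 48 h, then lysed with CellTiter-Glo and read by luminescence. DMSO is the neutral control; bortezomib at 2.3 uM final is the positive control.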

[11] = qHTS of pediatric cancer cell lines to identify multiple opportunities for drug repurposing: Primary screen for SK-N-MC cells (AID 1347093); note: potency is the fitted concentration of half-maximal effect
Outline: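 Metabolically active cells were quantified by ATP-dependent luminescence (CellTiter-Glo, 15 min at room temperature) following 48 h treatment. Cells had been plated at 500-1,000 per well and settled for 5 h beforehand.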

[12] = qHTS of pediatric cancer cell lines to identify multiple opportunities for drug repurposing: Primary screen for SJ-GBM2 cells (AID 1347091)
Outline: (§1)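 Eight- or eleven-point concentration series, 48 h treatment at 37 degrees C in growth media; readout CellTiter-Glo luminescence. Potency and efficacy were taken from the concentration-response curves.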

[13] = qHTS of pediatric cancer cell lines to identify multiple opportunities for drug repurposing: Primary screen for DAOY cells (AID 1347090); note: series mostly up to about 46 µM; nearly all actives have a fitted effect of over 55% in size
Outline: as §1

[14] = qHTS of pediatric cancer cell lines to identify multiple opportunities for drug repurposing: Primary screen for TC32 cells (AID 1347089); note: nearly all actives have a fitted effect of over 60% in size
Outline: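 Measured quantity: luminescence from CellTiter-Glo, reflecting metabolically active TC32 cells following 48 h of compound. Curves came straight from multi-point titrations, with 8 or 11 points in primary and 11 in confirmatory screening.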

Measured: Potency

CC(C)(C)[C@]1(O)CCN2C[C@H]3c4ccccc4CCc4cccc(c43)[C@@H]2C1
inactive: [1] | [2] | [3] | [4] | [5] | [6] | [7] | [8]

COc1ccc2cc1Oc1ccc(cc1)C[C@H]1c3c(cc4c(c3Oc3cc5c(cc3OC)CCN(C)[C@@H]5C2)OCO4)CCN1C
active: [9] 20.6 µM | [10] 13.3 µM | [11] 15 µM

OC[C@H]1O[C@@H](O[C@@H]2[C@@H](CO)O[C@](O)(CO)[C@H]2O)[C@H](O)[C@@H](O)[C@H]1O
inactive: [9] | [4] | [12] | [10] | [11]

O=c1cc[nH]c(=S)[nH]1
inactive: [9] | [4] | [12]
active: [10] 0.001 µM | [11] 2.66 µM

CCOC(=O)c1ccc(O)cc1
inactive: [9] | [4] | [13] | [12] | [10] | [11]

CC1(C)CO[C@@H](CC(=O)O)CN1
inactive: [9] | [4] | [13] | [12] | [10] | [11]

CC(C)NC[C@H](O)c1ccc(O)c(O)c1
inactive: [1] | [2] | [3] | [4] | [5] | [6] | [7]

Cc1ccc(C(C)C)cc2c(C)ccc1-2
inactive: [9] | [4] | [13] | [12] | [10] | [11]

O=C(O)[C@@H]1CSCN1
inactive: [9] | [4] | [13] | [12] | [10] | [11]

CC12CCC(CC1)C(C)(C)O2
inactive: [9] | [4] | [13] | [10] | [11]

[Cl][In]([Cl])[Cl]
inactive: [9] | [4] | [13] | [12]

CC(=O)NC(Cc1ccccc1)C(=O)O (stereo not given)
inactive: [9] | [4] | [13] | [12] | [10] | [11]

CC(O)CN(CCN(CC(C)O)CC(C)O)CC(C)O (stereo not given)
inactive: [9] | [4] | [13] | [12] | [10] | [11]

CCCc1c(OCCCCc2nn[nH]n2)ccc(C(C)=O)c1O
inactive: [9] | [4] | [13] | [10] | [11]

CC(C)(O)c1ccccc1CC[C@@H](SCC1(CC(=O)O)CC1)c1cccc(/C=C/c2ccc3ccc(Cl)cc3n2)c1
inactive: [9] | [4] | [12] | [10] | [11]

CCC(=O)c1ccc(O)cc1
inactive: [9] | [4] | [14] | [12] | [10] | [11]

COc1cc2[nH]c(=O)[nH]c(=O)c2cc1OC
inactive: [9] | [4] | [13] | [12] | [10] | [11]
